Cruzain noTriton = blocks cruzain activity in detergent-free assay | P25779 | purified cruzain, Z-FR-AMC fluorescence, no detergent | Potency, µM, hits mostly inhibitors | hit rate 2.3% among 200,000; further: nearly all actives have a fitted effect of over 40% in size
Target sequence (P25779 123-467 limits assumed): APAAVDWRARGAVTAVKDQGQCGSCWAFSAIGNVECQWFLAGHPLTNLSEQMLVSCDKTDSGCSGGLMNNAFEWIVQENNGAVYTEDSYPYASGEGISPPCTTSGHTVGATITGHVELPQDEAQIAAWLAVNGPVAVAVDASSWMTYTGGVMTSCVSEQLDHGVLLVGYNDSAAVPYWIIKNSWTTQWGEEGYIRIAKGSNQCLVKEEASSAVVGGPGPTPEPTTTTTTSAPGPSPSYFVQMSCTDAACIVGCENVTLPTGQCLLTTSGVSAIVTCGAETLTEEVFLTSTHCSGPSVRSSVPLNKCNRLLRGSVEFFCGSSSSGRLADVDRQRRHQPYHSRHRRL
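Purified cruzain at 1.5 nM, pre-incubated 15 min with compound at room temperature in 100 mM sodium acetate pH 5.5, 5 mM DTT, 0.00005% Triton X-100. Reaction started with 2 uM Z-FR-AMC; AMC fluorescence increase over 60 s gives rate.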
Cruzain inh Det = blocks cruzain activity in presence of Triton detergent | Potency, µM, hits mostly inhibitors | purified cruzain, Z-FR-AMC fluorescence, 0.01% Triton | P25779 | hit rate 0.43% among 200,000 | AID 1478; further: nearly all actives have a fitted effect of over 40% in size
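Sodium acetate buffer (100 mM, pH 5.5) containing 5 mM DTT and 0.01% Triton X-100 hosted 1.5 nM cruzain and test compound for 15 min at room temperature. Cleavage of 2 uM Z-FR-AMC was then tracked by fluorescence.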
A number is an active result; . = inactive; ? = inconclusive; ! = not confirmed by another sample. Sampled rows, rich in hits. Any-hit rate of the full collection: about 2.5%. The call rests on the fitted dose curve; in most records, active means well fitted curve in the direction sought with a large enough effect; inconclusive means small, poorly fitted or top-dose-only effect, or another doubt; inactive means no such curve, though single readings can be large; an effect the other way counts as inactive or inconclusive.

SMILES	Cruzain noTriton	Cruzain inh Det
COc1cccc(Nc2nc(-c3cccc(N4C(=O)c5ccccc5C4=O)c3)cs2)c1	7.94µM	.
COc1cccc(Nc2nc(-c3ccc(O)cc3)cs2)c1	.	.
Cc1ccc(Cl)cc1N1CCN(C(=O)C2CCN(S(=O)(=O)c3c(C)noc3/C=C/c3ccccc3F)CC2)CC1	6.3µM	.
CCSc1nc2c([nH]c3ccccc32)c(=O)n1C	12.6µM	.
CN1CCN(CC(=O)N2c3ccccc3Sc3cc4ccccc4cc32)CC1	.	.
COc1cc(Cl)c(C)cc1NC(=O)CN1c2ccccc2S(=O)(=O)c2ccccc21	25.1µM	.
CCNc1ncc2nc(C)c(=O)n(CCc3ccccc3)c2n1	.	.
Cc1cc(C)c2c(c1)-c1c(ssc1=S)C(C)(C)N2C(=O)CN1C(=O)c2ccccc2C1=O	?	.
CCc1ccc(OCc2nnc(NC(=O)c3cccs3)s2)cc1	12.6µM	.
Cc1ccc(-n2c(C)cc(/C=C3/C(=O)NC(=O)N(Cc4ccco4)C3=O)c2C)cc1	.	.
[O-][Br+2]([O-])O	.	22.4µM!
CN(C)c1ccc(CNC(=O)c2cccn2-c2nnc(N3CCCCC3)s2)cc1	.	.
O=Cc1c2[nH]c3ccccc3c2cc2[nH]c3ccccc3c12	25.1µM	.
c1ccc2c(c1)[nH]c1ccccc12	.	.
Cc1cc(NC(=O)CC2CCCC2)n(-c2nc3ccccc3[nH]2)n1	.	.
COc1ccc(/C=N/N=C2/NC(=O)C(c3ccccc3)(c3ccccc3)S2)cc1	3.2µM	.
Cc1cc(C)c2c(NC(=O)c3ccccc3Cl)c(C(=O)NCc3ccc(Cl)cc3)sc2n1	.	.
COc1ccc(Cc2nnc(NC(=O)c3ccc(Cl)c([N+](=O)[O-])c3)s2)cc1	15.8µM	.
C[C@@]12C[C@H](O)C3[C@H](CCC4=CC(=O)CC[C@]43C)[C@H]1CC[C@@H]2c1csc(N)n1 (some centres not stated)	.	.
CC(C)N(Cc1ccccc1)C(=O)C1CCCN(c2ncnc3onc(-c4ccc(F)cc4)c23)C1 (configuration not stated)	.	.
COC(=O)C1=C(C(=O)OC)[C@@H]2N(Cc3ccccc3)c3ccccc3[C@@]23C[C@@H](C(=O)OC)N(C(=O)NCc2ccccc2)C3=C1	.	.
COc1cccc2sc(Nc3nnc(-c4ccccc4Cl)o3)nc12	?	.
Cc1ccc(Cl)cc1-n1ncc2c(Nc3ccc4c(c3)OCCO4)ncnc21	.	.
O=C(Nc1cc(Cl)cc(Cl)c1)c1ccc(F)c(S(=O)(=O)N2CCCC2)c1	25.1µM	.
O=S(=O)(c1ccc(Cl)c(Cl)c1)N1CCc2nc3ccccc3n2CC1	10µM	.
SMILES	Cruzain noTriton	Cruzain inh Det
O=C(O)c1cc(O)c2c(c1)[C@H]([C@H]1c3cc(C(=O)O)cc(O)c3C(=O)c3c(O[C@@H]4OC(CO)C(O)C(O)C4O)cccc31)c1cccc(O[C@@H]3OC(CO)C(O)C(O)C3O)c1C2=O (some centres not stated)	?	15.8µM
Nc1[nH]c(=S)[nH]c(=O)c1N=Nc1c(Br)cc(S(N)(=O)=O)cc1Br	.	.
COc1ccc(S(=O)(=O)NCCC(C)C)cc1OC	.	.
CCOC(=O)c1cccc(NC(=O)c2cc3ccccn3n2)c1	.	.
COc1ccc2c(c1)Cc1cc(N=[N+]([O-])c3ccc4c(c3)Cc3cc(OC)ccc3-4)ccc1-2	.	.
COc1ccccc1NC(=O)c1cc2c(=O)oc3ccc(C)cc3c2s1	.	.
CCCCn1c(/C=N/Nc2nc3ccccc3[nH]2)nc2ccccc21	?	.
Fc1ccc(NC(=S)N/N=C/c2cccc(Br)c2)c(F)c1	25µM	.
Cc1ccc(OCc2nnc(NC(=O)Cc3cccs3)s2)cc1	?	.
N#Cc1ccc(-c2ccccc2)nc1SCC(=O)c1cccc(Cl)c1	12.6µM	.
CN(C)CCN(c1ccccn1)c1ccccn1	.	.
Cc1nn2c(=O)cc(COC(=O)c3ccc(NC(=O)c4cccs4)cc3)nc2s1	.	.
Nc1ccc(C(=O)Nc2nc3ccccc3s2)cc1	.	.
CN1CCc2nc(N)nc(-c3nc(N)nc4c3CN(C)CC4)c2C1	.	.
Cc1ccc2c(c1)N(C(=O)c1ccco1)C(C)(C)c1ssc(=S)c1-2	32µM	.
O=C(/C=C/c1cccs1)c1ccc(NC(=O)c2cccc(Br)c2)cc1	15.8µM	.
CC(=O)c1sc2nc(-c3cccs3)ccc2c1N	.	.
CCOC(=O)c1sc2ccccc2c1S(=O)(=O)N1CCN(c2ccccc2F)CC1	.	.
CCOC(=O)c1c(-c2ccccc2)csc1NC(=O)c1cc2ccccc2oc1=O	16µM	.
C/C(=N\NC(=S)NCCc1ccccc1)c1ccc(C#N)cc1	10µM	.
CCOc1ccccc1N(C)C(=O)c1c2c(nc3ccccc13)C(=O)N(C1CCCCC1)C2	.	.
Cc1ccc(CNC(=O)CCC(=O)N2CC3CCCN3c3ccccc32)cc1 (configuration not stated)	.	.
O=C1/C(=C/c2c[nH]c3ccccc23)CCC/C1=C\c1c[nH]c2ccccc12	25µM	.
Cc1ccc(-n2nc3c(N4CCC(C(=O)NCCC(C)C)CC4)nnc(C)c3c2C)cc1	.	.
COc1ccccc1/C=C\C=N\n1c(-c2ccc(Cl)cc2)n[nH]c1=S	?	.
SMILES	Cruzain noTriton	Cruzain inh Det
COc1ccc(-n2ncc3c(NCCCOC(C)C)ncnc32)cc1	.	.
Cc1ccc(C2C(C=Nc3c(C)n(C)n(-c4ccccc4)c3=O)=C(c3ccccc3)Oc3ccccc32)cc1 (configuration not stated)	7.94µM	.
CCN(CC)C(=O)c1sc2nc(-c3cccs3)cc(-c3ccc(Cl)cc3)c2c1N	31.6µM	.
COc1ccccc1N1CCN(C(=O)Nc2ccc([N+](=O)[O-])cc2)CC1	.	.
CCOC(=O)c1ccc(N2C(=O)c3n[nH]c(-c4ccco4)c3C2c2ccc(OCC)cc2)cc1 (configuration not stated)	.	.
O=C(O)c1ccc(C(=O)O)c(C(=O)Nc2ccc3c(c2)Cc2ccccc2-3)c1	.	.
Cc1ccc(/C=C2\SC(=S)N(Cc3ccccc3)C2=O)o1	?	.
O=C(Nc1ccc(Br)cc1)c1ccc(F)c(S(=O)(=O)N2CCCc3ccccc32)c1	?	.
CC(=O)Nc1ccc(NC(=O)c2cc(-c3ccc4c(c3)OCCO4)on2)cc1	.	.
O=S(=O)(c1ccc2nc(-c3ccco3)c(-c3ccco3)nc2c1)N1CCOCC1	.	22.4µM
O=C1c2cccc(O)c2C(=O)c2c(O[C@@H]3O[C@H](CO)[C@@H](O)[C@H](O)[C@@H]3O)cccc21	.	.
CNC(=S)N/N=C/c1ccccc1Cl	.	.
CCN(CC)C(=O)CSc1nc2cc3c(cc2c(=O)n1Cc1ccc(C(=O)NCCc2ccc(OC)c(OC)c2)cc1)OCO3	?	.
Cc1cc(N2CCN(C)CC2)nc2ccc(NC(=O)Nc3ccccc3Cl)cc12	.	.
CC(C)c1ccc(-c2c(C#N)c(N)nc(SCC(=O)N3CCCCCC3)c2C#N)cc1	.	.
O=C(Nc1ccc(SC(F)F)cc1)c1cc(-c2ccc3c(c2)OCCO3)on1	7.94µM	.
Nc1c(C(=O)Nc2nc3ccccc3s2)sc2nc(-c3cccs3)ccc12	7.94µM	.
Cc1cc([P+](=O)O)c(C)n1-c1ccc(Br)cc1	20µM	.
CN(C)CCCNc1cc(N2CCN(C3CCCCC3)CC2)c2noc3c2c1C(=O)c1ccccc1-3	.	.
Cc1ccc(C(=O)CN2CCC(NC(=O)C3CCCCC3)CC2)cc1	?	25.1µM
